The campaign covered roughly 330,000 compounds. About 300 (0.091%) were called active. Another 4% or so got no clear call; they are omitted. The entries come from a sample that favours actives as a whole. Entries that show only a call come without a potency. Unmarked numbers belong to inactive results. Calls follow the shape of the dose curve; as a rule, active = well fitted inhibition curve with a large enough effect; inconclusive = small, poorly fitted or top-dose-only effect, or effect the other way, or another doubt; inactive = no such curve, though single readings can be large or run the other way.

Our source for the activity change, negative = inhibition and Potency values is PubChem BioAssay AID2101 (National Center for Advancing Translational Sciences (NCATS), 2009).
Potency is read from the fitted curve at half-maximal effect.

This test concerns the target Lysosomal acid glucosylceramidase (Homo sapiens) (UniProt P04062). As to the kind of experiment: qHTS Assay for Inhibitors and Activators of N370S glucocerebrosidase as a Potential Chaperone Treatment of Gaucher Disease. The note with it: N370S GC spleen homogenate, 4MU-glucoside fluorescence; series mostly up to 59.4 µM. (Quantitative high-throughput screening tests each substance at several concentrations.)
`COC(=O)NC(c1ccccc1)[C@]1(C(C)=O)CCCC1=O` (stereo not given in full): the activity change, negative = inhibition is 0.29% [at 12.8 µM].

For the molecule `O=C1[C@H]2[C@H]3[C@H](O)[C@H](O)C/C(=N/OCc4ccccc4)[C@H]3CC[C@@H]2C(=O)N1Cc1ccccc1`, the activity change, negative = inhibition was 4.77% [at 12.8 µM].

On to `Cn1c(N)c(C(=O)COC(=O)c2cc(C(F)(F)F)nc3c(C(F)(F)F)cccc23)c(=O)n(C)c1=O`, for which the activity change, negative = inhibition result is “inactive”.

In the case of `COc1ccc(C2/C=C\CN(C(=O)c3ccc(C)cc3)C(Cc3ccccc3)C(=O)N2Cc2ccc(F)cc2)cc1` (stereo not given), the activity change, negative = inhibition entry is “inactive”.

As to `Cc1cc2nc3c(=O)[nH]c(=O)nc-3n(C[C@H](O)[C@H](O)[C@H](O)CO)c2cc1C`, the activity change, negative = inhibition entry is “inactive”.

Take `COC(=O)c1sc(NC(=O)COC(=O)C2CCC2)c(C(=O)OC)c1C`: the activity change, negative = inhibition result is “inactive”.

For `CN1CCN(c2ccc(NC(=O)c3cc(Cl)c4c(c3)OCCO4)cc2)CC1`, the activity change, negative = inhibition entry was “inactive”.

Take `CC(C)=CCC[C@]1(C)[C@@H](CC=C(C)C)C[C@@]2(CC=C(C)C)C(=O)[C@]1(C(=O)C(C)C)C(=O)C(CC=C(C)C)=C2O`: the activity change, negative = inhibition result is “inactive”.

For `S=C(NCCCc1cnc[nH]1)NCCCN(Cc1ccc(Cl)c(Cl)c1)c1ccc(Br)cn1`, the Potency is 1 µM (active).

Take `CCN(CC)S(=O)(=O)c1ccc(CNC(=O)CN2C(=O)NC3(CCc4ccccc43)C2=O)cc1` (stereo not given): the activity change, negative = inhibition entry was “inactive”.

For `C=CCOC(=O)C(=C)C`, the activity change, negative = inhibition entry was “inactive”.

Turning to `CCCn1c(-c2ccc(F)cc2)nc2c(NCC3CCCN3CC)nc(C)nc21` (stereo not given), the activity change, negative = inhibition result is “inactive”.

In the case of `COc1cccc([C@H]2Oc3ccc(OC)cc3/C(=N\OCC[C@@H]3C=C[C@H](OC(C)=O)[C@H](COC(C)=O)O3)[C@@H]2O)c1`, the activity change, negative = inhibition is 10.4% [at 12.8 µM].

For the molecule `CCNc1ncc2ncc(=O)n(Cc3cccc(OC)c3)c2n1`, the activity change, negative = inhibition result is “inactive”.

Regarding `Cc1ccc(-n2nc(C)c(C(=O)O)c2-n2cccc2)cc1`, the activity change, negative = inhibition entry is “inactive”.

`O=C1CC(=O)Nc2cc(S(=O)(=O)N3CCN(c4cccc(C(F)(F)F)c4)CC3)ccc2N1`: the Potency is 14.1 µM (active).

Turning to `Cn1nc(C(=O)OCC(=O)N(Cc2ccccc2)C(C)(C)C)c2ccccc2c1=O`, the activity change, negative = inhibition result is “inactive”.

With `CO[C@@]12[C@@H](COC(N)=O)C3=C(C(=O)C(C)=C(N)C3=O)N1C[C@@H]1N[C@@H]12`, the activity change, negative = inhibition entry is “inactive”.

Consider `COc1cccc([C@@H]2Oc3ccc(Br)cc3C(=O)[C@H]2OC(=O)NCc2ccc3c(c2)OCO3)c1`, for which the activity change, negative = inhibition entry was “inactive”.

Regarding `CN1CCN(S(=O)(=O)c2ccc(N3CCN(c4ccccc4O)CC3)c([N+](=O)[O-])c2)CC1`, the activity change, negative = inhibition entry was “inactive”.

Take `C=C1CCN(C(CC(C)C)C(=O)NCc2cc(OC)c(OC)c(OC)c2)S(=O)(=O)c2ccccc21` (stereo not given): the activity change, negative = inhibition result is “inactive”.

On to `O=NO`, for which the activity change, negative = inhibition result was “inactive”.

As for `CCOC(=O)[C@]1(C(/C=C/c2ccco2)NC(=O)OC)CCCC1=O` (stereo not given in full), the activity change, negative = inhibition is 2.17% [at 12.8 µM].

`COc1ccc(C2CC(O)(c3ccccc3)Oc3cc(C)cc(C)c32)cc1` (stereo not given): the activity change, negative = inhibition entry was “inactive”.

For `C=CC(=C)CCC=C(C)C`, the activity change, negative = inhibition result is “inactive”.

Regarding `Cc1nnc(NC(=O)c2ccc3nccnc3c2)s1`, the activity change, negative = inhibition entry was “inactive”.

For the molecule `CCCC(Cl)CCCC(Cl)CCC(Cl)CCC(Cl)CCC(Cl)CCCC(Cl)CCC` (stereo not given), the activity change, negative = inhibition result is “inactive”.

Regarding `COC(=O)[C@@]1(C)C=C[C@@H](Cc2ccccc2)N1C(C)=O`, the activity change, negative = inhibition entry was “inactive”.

With `CCc1cccc(NC(=O)COC(=O)c2cc(=O)c3ccccc3o2)c1`, the activity change, negative = inhibition entry is “inactive”.

On to `CC(=O)N1CCOc2ccc(S(=O)(=O)N3CCN(c4cccc(C(F)(F)F)c4)CC3)cc21`, for which the activity change, negative = inhibition result is “inactive”.
